Here are results for eight compounds from PubChem BioAssay (NCATS).

Each structure is given as a SMILES string. Records with an inconclusive call do not appear. Active and inactive are the calls of the source. Unless noted, calls come from the whole dose curve; as a rule, active = well fitted curve in the direction sought with a large enough effect; inconclusive = small, poorly fitted or top-dose-only effect, or another doubt; inactive = no such curve, though single readings can be large; an effect the other way counts as inactive or inconclusive.

The subject of assay [1] is Zika virus NS2B-NS3 protease (unlinked complex). The assay is described as follows: Primary screen GU Rhodamine qHTS for Zika virus inhibitors: Unlinked NS2B-NS3 protease assay (AID 1347159). Note: % is set by controls: 0 for no effect and ±100 for the full control effect; nearly all actives have a fitted effect of over 60% in size. The procedure, abridged:
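Buffer 10 mM Tris-HCl pH 8.0, 0.01% Tween 20. Unlinked protease 25 nM; compound preincubation 15 min, RT, protected from light. Substrate Rhod110, 1.5 microM; ~15% conversion in 15 min.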

Assay [2] concerns the target Cytochrome P450 2C9 (Homo sapiens) (UniProt P11712). The assay is described as follows: Cytochrome P450 family 2 subfamily C member 9 (CYP2C9) small molecule antagonists: luciferase biochemical (cell-free) qHTS assay (AID 1645842; active = well fitted curve in the direction sought with a large enough effect in the repeat runs; an effect the other way counts as inactive or inconclusive; note: nearly all actives have a fitted effect of over 55% in size; note: potency is the fitted concentration of half-maximal effect; for activity change, negative = inhibition: % is set by controls: 0 for no effect and ±100 for the full control effect). The procedure, abridged:
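P450-Glo CYP2C9 system: proluciferin substrate with enzyme in mix containing 0.4% BSA, 10 min at room temperature, then NADPH regeneration solution added and incubated 1 h at 37C. Detection reagent stopped reaction; luminescence read after 20 min as RLU.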

The next assay relates to CRL-7250. The experiment in a line: Cytotoxic Profiling of Annotated Libraries Using Quantitative High-Throughput Screening (AID 1296008). For max response: % is set by controls: 0 for no effect and ±100 for the full control effect. Note: nearly all actives have a fitted effect of over 60% in size. Note: potency is the fitted concentration of half-maximal effect. The following applies: Five cell lines viability, CellTiter-Glo ATP luminescence, 48-72 h; max response: stronger effect = lower value. The procedure, abridged:
(§1)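 Cytotoxicity was measured as CellTiter-Glo ATP luminescence, read after 10 min at room temperature. Compound treatment of the cells lasted 48 or 72 hr at 37 degrees Celsius in a qHTS format.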

For assay [3], the system named is HaCat. Described as above. The following applies: Five cell lines viability, CellTiter-Glo ATP luminescence, 48-72 h; max response: stronger effect = lower value. The procedure, abridged:
as §1

For assay [4], the system named is HACAT. The experiment in a line: qHTS assay to identify novel small-molecules to repurpose for Merkel cell carcinoma treatment (AID 1296009). Note: nearly all actives have a fitted effect of over 60% in size. The note with it: MCC and control cell lines, CellTiter-Glo viability, 72 h; at 44.8 µM (top of the series) unless noted. The procedure, abridged: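 Cell viability, measured as CellTiter-Glo luminescence, was normalized between DMSO and no-cell wells. The cells had been exposed to 8- or 11-point compound dilutions for 72 hr at 37 degree celsius.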

The subject of another assay is PA-1. The experiment in a line: Primary qHTS to identify gynecologic anti-cancer compounds using libraries of approved drugs and bioactive compounds (AID 1345084). Note: nearly all actives have a fitted effect of over 55% in size. Note: potency is the fitted concentration of half-maximal effect. The note with it: Gynecologic cancer cell panel viability, ATPlite luminescence, 48 h; series mostly up to 57.5 µM. The procedure, abridged: (§2)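 Cell viability after 48 h drug treatment, ATPlite luminescence readout; five doses.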

Assay [5] is described as follows: qHTS drug screen for cell cycle checkpoint inhibitors in PARPi-resistant BRCA-mutant ovarian cancer cell lines. (AID 1963452; calls by dose curve). The following applies: PEO1/OlaR viability, CellTiter-Glo luminescence, 96 h, stronger effect = lower value. The procedure, abridged:
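PEO1, PEO4 and PEO1/OlaR ovarian cancer cells, 600 per well, exposed 96 h at 37C to a dilution series. Viability read by CellTiter-Glo luminescence, normalized to DMSO and empty wells; activity summarized as Z-AUC.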

A further assay relates to SKOV3. The experiment in a line: Primary qHTS to identify gynecologic anti-cancer compounds using libraries of approved drugs and bioactive compounds (AID 1345084). Note: nearly all actives have a fitted effect of over 55% in size. Note: potency is the fitted concentration of half-maximal effect. The note with it: Gynecologic cancer cell panel viability, ATPlite luminescence, 48 h; series mostly up to 57.5 µM. The procedure, abridged:
as §2

Assay [6] is described as follows: qHTS assay to identify inhibitors of the type 1 interferon - major histocompatibility complex class I in skeletal muscle: Counter screen cell viability and HiBit confirmation (AID 1347412). For activity change, negative = inhibition: % is set by controls: 0 for no effect and ±100 for the full control effect. Note: nearly all actives have a fitted effect of over 60% in size. Note: potency is the fitted concentration of half-maximal effect. The note with it: iHSKM muscle cells + IFN-b, HiBiT or CellTiter-Glo, 24 h. The procedure, abridged:
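Duplicate plates, pinned identically: one read for HiBiT-tagged endogenous HLA-B luminescence, the other for ATP-content viability via CellTiter Glo. Cells were genome-engineered human myoblasts given 4 ng/ml IFN-b; compounds 12-pt, 1:3 from 46 uM final; 24 hr exposure.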

The target of assay [7] is Catechol O-methyltransferase (Homo sapiens) (UniProt P21964). The experiment in a line: Confirmatory Screen for Target Class Profiling of Small Molecule Inhibitors of Methyltransferases (AID 1745852; calls by dose curve; note: potency is the fitted concentration of half-maximal effect; for activity change, negative = inhibition: % is set by controls: 0 for no effect and ±100 for the full control effect). The following applies: MTase-Glo luminescence, SAH detection, recombinant enzyme; measured here: COMT max response; stronger effect = lower value.
In assay [8] the target is Guanidinoacetate N-methyltransferase (Homo sapiens) (UniProt Q14353). Described as above. The note with it: activity change, negative = inhibition: at 57.3 µM (top of the series) unless noted.
For assay [9], the target named is Nicotinamide N-methyltransferase (Homo sapiens) (UniProt P40261). The assay is described as above. The following applies: MTase-Glo luminescence, SAH detection, recombinant enzyme; measured here: NNMT max response; stronger effect = lower value.
Assay [10] addresses Phenylethanolamine N-methyltransferase (Homo sapiens) (UniProt P11086). Described as above. The following applies: MTase-Glo luminescence, SAH detection, recombinant enzyme; measured here: PNMT max response; stronger effect = lower value.
The target of assay [11] is Cytochrome P450 2D6 (Homo sapiens) (UniProt P10635). The experiment in a line: Cytochrome P450 family 2 subfamily D member 6 (CYP2D6) small molecule antagonists: luciferase biochemical (cell-free) qHTS assay (AID 1645840; active = well fitted curve in the direction sought with a large enough effect in the repeat runs; an effect the other way counts as inactive or inconclusive; note: potency is the fitted concentration of half-maximal effect; nearly all actives have a fitted effect of over 55% in size). The procedure, abridged: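 P450-Glo CYP2D6 system: proluciferin substrate converted by enzyme to luciferin, read by luminescence proportional to activity. Enzyme-substrate mix with compound 10 min at room temperature, then NADPH regeneration 1 h before detection reagent.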

Assay [12] in a line: P-glycoprotein substrates identified in KB-8-5-11 adenocarcinoma cell line, qHTS therapeutic library screen (AID 1346987). Note: potency is the fitted concentration of half-maximal effect; nearly all actives have a fitted effect of over 65% in size. The procedure, abridged:
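Luminescence from CellTiter-Glo, read 5 min after addition, quantified survival of KB-8-5-11 (P-gp-overexpressing) cells exposed to compounds for 72 h. AC50 was derived from concentration-response curves.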

Chain of Cytochrome P450 2D6 (Homo sapiens) (P10635 whole entry, looked up): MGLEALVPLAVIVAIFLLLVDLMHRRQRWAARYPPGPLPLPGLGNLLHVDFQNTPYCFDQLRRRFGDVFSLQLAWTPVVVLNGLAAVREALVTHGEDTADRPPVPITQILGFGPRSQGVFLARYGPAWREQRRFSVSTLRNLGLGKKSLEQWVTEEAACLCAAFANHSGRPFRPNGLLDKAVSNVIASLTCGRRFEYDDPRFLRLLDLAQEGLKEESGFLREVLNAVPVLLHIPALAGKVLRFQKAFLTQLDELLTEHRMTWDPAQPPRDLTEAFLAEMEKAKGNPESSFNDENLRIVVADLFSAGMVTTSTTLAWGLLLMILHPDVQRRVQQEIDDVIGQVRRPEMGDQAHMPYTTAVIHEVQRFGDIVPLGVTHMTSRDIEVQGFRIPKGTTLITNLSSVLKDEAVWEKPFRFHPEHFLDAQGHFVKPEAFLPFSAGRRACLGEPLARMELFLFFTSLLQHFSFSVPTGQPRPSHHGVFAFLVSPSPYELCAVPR
Chain of Cytochrome P450 2C9 (Homo sapiens) (P11712 whole entry, looked up): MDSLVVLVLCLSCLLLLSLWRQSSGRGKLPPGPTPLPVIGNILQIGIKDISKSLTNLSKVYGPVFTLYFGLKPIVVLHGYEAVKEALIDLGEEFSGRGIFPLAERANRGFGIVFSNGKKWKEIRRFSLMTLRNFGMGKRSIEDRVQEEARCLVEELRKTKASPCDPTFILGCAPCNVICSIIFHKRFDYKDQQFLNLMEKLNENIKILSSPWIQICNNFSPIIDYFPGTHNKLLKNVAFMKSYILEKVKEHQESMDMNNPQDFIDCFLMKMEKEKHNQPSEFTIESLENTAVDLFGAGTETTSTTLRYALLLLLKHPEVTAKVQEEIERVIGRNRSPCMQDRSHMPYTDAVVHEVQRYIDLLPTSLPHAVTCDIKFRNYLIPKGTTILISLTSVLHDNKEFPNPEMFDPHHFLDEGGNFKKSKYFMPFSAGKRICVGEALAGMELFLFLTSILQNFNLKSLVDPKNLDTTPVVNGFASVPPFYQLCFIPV
Chain of Catechol O-methyltransferase (Homo sapiens) (P21964 whole entry, looked up): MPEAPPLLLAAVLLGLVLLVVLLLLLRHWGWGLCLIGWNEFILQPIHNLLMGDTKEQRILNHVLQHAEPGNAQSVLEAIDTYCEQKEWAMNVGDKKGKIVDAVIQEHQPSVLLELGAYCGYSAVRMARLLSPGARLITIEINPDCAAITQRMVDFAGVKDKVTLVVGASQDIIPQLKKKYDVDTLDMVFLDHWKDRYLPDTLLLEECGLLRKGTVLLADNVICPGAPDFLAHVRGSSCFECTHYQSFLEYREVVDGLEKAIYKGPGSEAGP
Chain of Phenylethanolamine N-methyltransferase (Homo sapiens) (P11086 whole entry, looked up): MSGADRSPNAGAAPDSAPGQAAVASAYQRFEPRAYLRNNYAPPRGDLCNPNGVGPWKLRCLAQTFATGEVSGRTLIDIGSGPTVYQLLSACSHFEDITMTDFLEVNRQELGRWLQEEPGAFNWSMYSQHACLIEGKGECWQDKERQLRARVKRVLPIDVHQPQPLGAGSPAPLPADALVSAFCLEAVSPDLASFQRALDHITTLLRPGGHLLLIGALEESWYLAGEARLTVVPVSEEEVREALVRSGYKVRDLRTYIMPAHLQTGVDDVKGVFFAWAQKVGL
Chain of Nicotinamide N-methyltransferase (Homo sapiens) (P40261 whole entry, looked up): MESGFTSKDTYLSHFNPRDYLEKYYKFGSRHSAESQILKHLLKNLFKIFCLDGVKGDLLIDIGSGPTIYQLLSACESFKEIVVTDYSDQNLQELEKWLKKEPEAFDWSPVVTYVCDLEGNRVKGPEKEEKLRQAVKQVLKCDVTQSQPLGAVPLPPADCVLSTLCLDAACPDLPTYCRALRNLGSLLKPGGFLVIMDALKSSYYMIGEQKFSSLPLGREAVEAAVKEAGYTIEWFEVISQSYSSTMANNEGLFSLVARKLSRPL

For the compound `C[C@@H](c1nc(-c2ccc(C#N)cc2)cs1)[C@](O)(Cn1cncn1)c1cc(F)ccc1F`, the Potency entry (in assay [1]; with PA-1) was “inactive” each time. Further, the Potency in assay [2] was 6.01 µM (active). The max response with CRL-7250 is -34.3% (inactive). For the same compound, the outcome with HaCat [3] and in the assay with HACAT [4] was “inactive” throughout.

As for `COc1cc2ncnc(Oc3cccc(NC(=O)Nc4cc(C(C)(C)C(F)(F)F)on4)c3)c2cc1OC`, the Potency in assay [2] was 12 µM (active); with HaCat [3], 5.17 µM (active); in assay [6] (HiBiT) it was 24.9 µM (active). Also, the Z-AUC is 0.198 (inactive) in [5], 0.387 in [5] (measured here: PEO1 parental Z-AUC) and 0.555 in assay [5] (measured here: PEO4 Z-AUC). The Potency entry in the assay on PA-1 and in the assay with SKOV3 was “inactive” throughout. Also, the activity change, negative = inhibition in [6] (Viability, at 45.9 µM (top of the series)) was -21.3% (inactive).

In the case of `CC(C)(C)c1ccc(-c2nc3ccccc3[nH]2)cc1`, the activity was -68.9% in assay [7], -65.6% in assay [9] and -70.3% in assay [10]. The Potency was 10.5 µM (active) in [8], 1 µM (active) in the assay with PA-1 and 1 µM (active) with SKOV3. For the same compound, the max response with HaCat [3] is -8.47% (inactive).

In the case of `CCN1CCN(Cc2ccc(-c3cc4c(NC(C)c5ccccc5)ncnc4[nH]3)cc2)CC1` (stereo not given), the Potency entry in assay [1] and in assay [2] was “inactive” throughout. The Potency was 12 µM (active) in assay [11], 2.91 µM (active) with HaCat [3] and 3.55 µM (active) with SKOV3.

As for `CCCCn1ccc(N2CCC(c3ccccc3)CC2)c(Cl)c1=O`, the outcome with HaCat [3] and in the assay with HACAT [4] was “inactive” throughout. In addition, in the assay on PA-1, the Potency was 25.1 µM (active).

On to `CCC(C)n1cc(C)c2c(C(=O)NCc3c(C)cc(C)[nH]c3=O)cc(-c3ccc(N4CCNCC4)nc3)cc21` (stereo not given), for which the Potency result (in assay [1]; with PA-1; in the assay on SKOV3) was “inactive” throughout. For the same compound, the Potency in assay [2] is 2.13 µM (active). The outcome in the assay with HaCat [3] and in the assay with HACAT [4] was “inactive” each time.

As for `O=S(=O)(c1cccc2ccccc12)n1ccc2ccc(N3CCN4CCCC4C3)cc21` (stereo not given), the values for the Potency in [12], in [11] and in [2] were 20.6 µM (active), 2.68 µM (active) and 12 µM (active), respectively. Also, the Potency entry (in assay [1]; in the assay on SKOV3) was “inactive” each time. The max response is -10.4% (inactive) in the assay with CRL-7250 and 4.67% (inactive) with HaCat [3].

Turning to `COc1ccc2c(c1)C[C@H](C(=O)Nc1ccc(-c3cn[nH]c3)cc1OCCN(C)C)CO2`, the Potency entry (in assay [1]; in the assay with PA-1; in the assay on SKOV3) was “inactive” throughout. Besides, the Potency in assay [11] was 9.52 µM (active); in assay [2], 4.25 µM (active); with CRL-7250 it was 20.6 µM (active). Moreover, the activity is -2.58% in [7], -0.41% in assay [9] and 0.522% in assay [10]. Moreover, the activity change, negative = inhibition in assay [8] was -2.48% [at 9.47 µM]. Further, the outcome in the assay with HaCat [3] and in the assay on HACAT [4] was “inactive” each time.
